Experimental data: PubChem BioAssay AID1259354 (Paczesny and Yang Labs, IUPUI and University of Michigan, 2018)
Hit rate of the full screen: of about 78,000 compounds, about 1,800 (2.3%) were called active. About 27% were inconclusive and are not listed. This is one part of a sample in which actives are shown more often than they occur. No stated cut-off is given here; in the data, active means inhibition above about 30%; inconclusive means mostly about 10% to 28%; inactive means weaker than that.

molecular target: Interleukin-1 receptor-like 1 (Homo sapiens) (UniProt Q01638); assay: blocks human ST2 binding to IL-33, primary screen, biochemical, AlphaLISA (AID 1259354); details: AlphaLISA ST2-Fc/biotin-IL-33 interaction, 1 h; at 17 µM, stronger effect = higher value
Sequence (Q01638 whole entry, looked up): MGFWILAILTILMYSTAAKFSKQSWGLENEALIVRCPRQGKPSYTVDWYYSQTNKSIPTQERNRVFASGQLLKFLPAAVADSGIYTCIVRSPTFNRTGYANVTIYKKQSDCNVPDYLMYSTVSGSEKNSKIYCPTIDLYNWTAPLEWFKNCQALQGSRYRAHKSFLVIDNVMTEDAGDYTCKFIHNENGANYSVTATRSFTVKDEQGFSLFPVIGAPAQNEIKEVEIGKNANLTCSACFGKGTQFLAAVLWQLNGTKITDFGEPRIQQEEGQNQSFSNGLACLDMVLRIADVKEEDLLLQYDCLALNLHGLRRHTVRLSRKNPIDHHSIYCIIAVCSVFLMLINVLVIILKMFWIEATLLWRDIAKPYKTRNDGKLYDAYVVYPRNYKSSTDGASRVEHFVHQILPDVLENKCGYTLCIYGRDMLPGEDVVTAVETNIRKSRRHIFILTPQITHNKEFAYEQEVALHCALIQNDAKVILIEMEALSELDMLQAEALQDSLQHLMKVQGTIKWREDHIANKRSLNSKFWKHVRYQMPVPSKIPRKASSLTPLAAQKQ

Structure (SMILES) | inhibition
O=C(CN1CCCCC1)N1c2ccccc2Sc2ccc(C(F)(F)F)cc21 | inactive
Cc1ccc(-c2cc(N3CCN(S(=O)(=O)c4cc(C)c(C)cc4C)CC3)ncn2)cc1 | inactive
Cc1c(F)cccc1NC(=O)C(C)Oc1ccc(Cl)cc1Cl (stereo not drawn) | inactive
N#Cc1c(N2CCCCCC2)ncc2cc3ccccc3nc12 | 37% (active)
O=C(C(NS(=O)(=O)c1cccs1)c1ccccc1)N1CCc2ccccc21 (stereo not drawn) | inactive
Cc1[nH]c2ccc(CNC(=O)[C@@H](O)Cc3ccccc3)cc2c1C | inactive
COc1ccccc1OCCNC(=O)c1ccccc1O | inactive
Cc1c(Cl)c([N+](=O)[O-])nn1CCCC(=O)Nc1cc(Cl)ccc1Cl | inactive
Cc1ccc(N2NC(=O)/C(=C/c3cccc([N+](=O)[O-])c3)C2=O)cc1Cl | inactive
O=C(Cn1c2ccccc2c(=O)c2ccccc21)Nc1ccccc1Cl | inactive
O=S(=O)(c1ccc(Oc2ccc(Cl)cc2)cc1)c1ccc(Oc2ccc(Cl)cc2)cc1 | inactive
Cc1cc(Cl)ccc1NC(=O)COc1ccc([N+](=O)[O-])cc1 | inactive
O=C(Nc1ccc2c(c1)OCO2)C1CCN(S(=O)(=O)c2ccc(F)cc2)CC1 | inactive
Cc1cccc(NC(=O)c2ccc([N+](=O)[O-])o2)c1 | 42% (active)
COc1ccc(-c2nc3s/c(=C\C4=Cc5ccccc5OC4C)c(=O)n3n2)cc1 (stereo not drawn) | inactive
Cc1cc2oc(=O)cc(CN(C)C(C)c3ccon3)c2cc1C (stereo not drawn) | inactive
CCN(CC)S(=O)(=O)c1ccc(OC)c(NC(=O)c2cc(OC)c(OC)c(OC)c2)c1 | inactive
CCN1CC(NC2CCN(c3ccc(OC)cc3)CC2)CC1=O (stereo not drawn) | inactive
O=c1c2c(nc(SCc3ccc(Cl)cc3)n1-c1ccccc1)CCS2 | 36% (active)
COc1ccccc1C(=O)N/C(=C/c1ccc2c(c1)OCO2)C(=O)Nc1cccc(C(=O)O)c1 | 39% (active)
O=C(CCn1cnnn1)NCc1cnn2ccccc12 | 30% (active)
Cc1nonc1C1CCCN1Cc1cnc(S(=O)(=O)C(C)C)n1Cc1ccccc1F (stereo not drawn) | inactive
CCC1=Nc2cc(C(=O)NCCN(CC)CC)ccc2Sc2ccc(C)cc21 | inactive

Structure (SMILES) | inhibition
CC(C)(C)NS(=O)(=O)c1ccc2c(c1)C(=O)c1cc(S(=O)(=O)NC(C)(C)C)ccc1-2 | inactive
CN1CCN(C(=O)CC2(c3ccccc3Cl)CC(=O)N(C3CCCC3)C2=O)[C@@H](c2ccccc2)C1 (stereo partly drawn) | inactive
COc1ccc(N2CCN(Cc3ccc(Br)s3)CC2)cc1 | 39% (active)
N#Cc1c(-n2ncnc2-c2ccccc2)sc2c1CCCC2 | 31% (active)
O=C1CCCc2oc3c(Cl)cc(NS(=O)(=O)c4cccc5ccccc45)cc3c21 | inactive
O=C(COc1ccc([N+](=O)[O-])cc1)Nc1ccc(N2CCCC2)cc1 | 60% (active)
O=[N+]([O-])c1cccc(S(=O)(=O)Nc2cccnc2Cl)c1 | inactive
CCOc1ccc(S(=O)(=O)N=C2C=C(Nc3ccc(C)cc3)C(=O)c3ccccc32)cc1 | 91% (active)
CC(C)NC(=O)c1cc2cc3ccc(Cl)cc3nc2o1 | inactive
CCSc1nnc(NC(=O)Nc2ccc(Cl)cc2)s1 | inactive
COc1ccc(Cl)cc1C(=O)N1CCN(c2cccc(Cl)c2)CC1 | inactive
CC1CN(C2CC(=O)N(c3ccc(Br)cc3Br)C2=O)CC(C)O1 (stereo not drawn) | inactive
N=C1S/C(=C\c2ccc(N3CCOCC3)cc2)C(=O)N1c1ccccc1Cl | 31% (active)
COc1ccc(-c2csc(/C(C#N)=C\c3cccnc3)n2)cc1 | 31% (active)
CC(C)c1ccc(C(=O)NC2CC2)cc1 | inactive
Cc1ccc(Sc2c(C)nn(C(=O)c3ccc([N+](=O)[O-])cc3)c2C)cc1 | 60% (active)
COC(=O)c1cccc(-c2nccn2CCc2cccc(F)c2)n1 | inactive
N#Cc1c(SCC(=O)Nc2ccccn2)nsc1SCC(=O)Nc1ccccn1 | inactive
CC(=O)Nc1nonc1N1C(=N)S/C(=C\c2ccc(-c3cccc(F)c3)o2)C1=O | inactive
CN(C)CCCN1C(=O)C(=O)C(=C(O)c2ccc(F)cc2)C1c1ccncc1 (stereo not drawn) | inactive
O=C(CN1CCN(Cc2ccc(F)cc2)C1=O)NCC1CCCO1 (stereo not drawn) | inactive
c1cc(-c2nc3ccncc3[nH]2)ccn1 | inactive
COc1cccc(N2CCN(S(=O)(=O)c3ccc4c(c3)c(=O)n(C)c(=O)n4C)CC2)c1 | inactive

Structure (SMILES) | inhibition
O=C1CC2(CCCCC2)Oc2ccc(OCC(=O)N3CCOCC3)cc21 | inactive
O=C1NC(=O)/C(=C\c2ccc(-c3ccc(F)c(Cl)c3)o2)S1 | 34% (active)
COc1cccc(C(=O)Nc2sc3c(c2C(N)=O)CCCCCC3)c1 | inactive
CCOc1ccc(NS(=O)(=O)c2ccc(Cl)cc2)cc1 | inactive
CC(C)c1ccc(CNCCCN(C)C)cc1 | inactive
Cc1ccnc(CC(C)N(C)C(=O)c2cc(CC(C)C)no2)c1 (stereo not drawn) | inactive
CCOc1ccc(S(=O)(=O)Nc2ccccc2C)c2cccnc12 | inactive
O=c1/c(=C/c2cccc([N+](=O)[O-])c2)sc2n1CN(c1cccc(C(F)(F)F)c1)CN=2 | inactive
Cc1ccc(NC(=O)CNCC(C)c2ccccc2)c(C)c1 (stereo not drawn) | inactive
Clc1ccc(OCCN2CCCCCC2)cc1 | inactive
COc1ccc([N+](=O)[O-])cc1NC(=O)c1ccc(-c2ccccc2)cc1 | inactive
O=c1nc2cc3[nH]c4c(=O)c5ccccc5c4[nH]c3cc2n1 | 46% (active)
COc1ccc(/C=C2\SC(=O)N(c3ccc(C)cc3)C2=O)cc1 | inactive
O=C1NN=C(c2ccccc2)/C1=C/c1ccc(-c2ccc(Cl)cc2)o1 | 49% (active)
COc1ccc(NS(=O)(=O)c2ccc(Cl)cc2)cc1 | inactive
CN(Cc1ccccc1)C(=O)C1(S(=O)(=O)c2ccc(Cl)cc2)CC1 | inactive
c1ccc(CSc2ncc(C3NCCc4[nH]cnc43)cn2)cc1 (stereo not drawn) | inactive
CN(Cc1ncc[nH]1)C(=O)C1CCN(Cc2ccco2)CC1 | inactive
Cc1cc(NC(=O)c2ccccc2Cl)nc2c1c(=O)oc1ccccc12 | inactive
COC(=O)c1nc2n(n1)C(c1ccc(F)cc1)C1=C(CCCC1=O)N2 (stereo not drawn) | inactive
CC(CN1CCC(C(N)=O)CC1)c1ccccc1 (stereo not drawn) | inactive
COc1ccc(N=Cc2c(O)n(-c3ccccc3C)c(=O)c3ccccc23)cc1 | 48% (active)
